The source made the active and inactive calls. The calls were made as follows: active = hit-call score of the fitted dose curve at least 0.9, where 1 is the maximum; inactive = score below 0.9.
Columns and labels:
[1] = ATG_GLI_CIS: Attagene CIS-FACTORIAL HepG2 Assay for human Zinc Finger Protein GLI1 (AID 2282945); conditions: HepG2, Attagene cis-factorial reporter mRNA, GLI element; actives raise or lower the signal
In short: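 Transiently transfected HepG2 cells report endogenous transcription factor activity via cis-element-driven reporter units. After 24 h compound exposure, reporter mRNA was measured by RT-PCR with capillary electrophoresis; bidirectional fitting against DMSO baseline.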

[2] = ATG_GRE_CIS: Attagene CIS-FACTORIAL HepG2 Assay for human Glucocorticoid Response Elements (GRE) (AID 2282947); conditions: HepG2 GRE cis-reporter, Attagene multiplex mRNA; actives raise or lower the signal
In short: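 Read-out: fluorescent reporter-transcript fragments separated by capillary electrophoresis after RT-PCR. Transiently transfected HepG2 cells carrying cis-element-driven reporter units were dosed for 24 h; gain or loss of signal fitted against DMSO control.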

[3] = ATG_ISRE_CIS: Attagene CIS-FACTORIAL HepG2 Assay for human Interferon Regulatory Factor 1 (IRF1) binding to an Interferon-Stimulated Response Element (ISRE) (AID 2282948); conditions: HepG2 ISRE cis-reporter (Attagene), mRNA transcription readout; actives raise or lower the signal
In short: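 Uses HepG2 liver cells transfected with cis-regulated reporters and measures mRNA 24 h post-dosing through RT-PCR, primer-extension labelling and capillary electrophoresis, with DMSO as negative control.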

[4] = ATG_M_32_CIS: Attagene CIS-FACTORIAL HepG2 Assay for M32 Transcription Factor (Internal Marker) (AID 2282949); conditions: HepG2 Attagene cis-factorial M32 reporter, mRNA; actives raise or lower the signal;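 also: background control marker of the multiplexed CIS panel rather than a real target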
In short: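 Transient MRTU transfection of HepG2; 24 h compound treatment; TriZol RNA, oligo(dT) RT, reporter PCR, 6-FAM primer extension, HpaI cut, CE. Gain/loss of signal vs DMSO.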

[5] = ATG_M_06_CIS: Attagene CIS-FACTORIAL HepG2 Assay for M06 Transcription Factor (Internal Marker) (AID 2282950); conditions: HepG2 Attagene CIS-FACTORIAL M06 internal marker reporter; actives raise or lower the signal
In short: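 Steps: transfect HepG2 with multiplexed cis-element reporter constructs; dose chemical 24 h; extract RNA with DNase treatment; reverse-transcribe, PCR-amplify, 6-FAM label, HpaI digest; separate fragments by capillary electrophoresis. Activity fitted both directions versus DMSO.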

[6] = target: Hypoxia-inducible factor 1-alpha (Homo sapiens) (UniProt Q16665); assay: ATG_HIF1a_CIS: Attagene CIS-FACTORIAL HepG2 Assay for human Hypoxia Inducible Factor 1 (HIF1A) (AID 2282951); conditions: HepG2 Attagene cis-factorial HIF1a reporter transcription; actives raise or lower the signal
In short: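 Transient MRTU transfection of human HepG2 liver cells, 24 h compound treatment, then total RNA isolation, oligo(dT) reverse transcription, PCR amplification, fluorescent labelling and capillary electrophoresis of reporter fragments. Gain or loss relative to DMSO.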

[7] = target: Hepatocyte nuclear factor 6 (Homo sapiens) (UniProt Q9UBC0); assay: ATG_HNF6_CIS: Attagene CIS-FACTORIAL HepG2 Assay for human Hepatocyte Nuclear Factor 6 (HNF6) (AID 2282952); conditions: HepG2 Attagene cis-factorial HNF6 reporter transcription; actives raise or lower the signal
In short: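 Activity values derive from bidirectional fitting against DMSO of reporter mRNA levels, measured by capillary electrophoresis of labelled RT-PCR products from HepG2 cells exposed 24 h.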

[8] = target: Heat shock factor protein 1 (Homo sapiens) (UniProt Q00613); assay: ATG_HSE_CIS: Attagene CIS-FACTORIAL HepG2 Assay for human Heat Shock Transcription Factor 1 (HSE) (AID 2282953); conditions: HepG2 HSE cis-reporter, Attagene RNA transcription; actives raise or lower the signal
In short: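 Cells were transfected with cis-element-driven reporter constructs, dosed for 24 h, then total RNA was reverse-transcribed and reporter cDNA amplified, FAM-labelled and digested with HpaI. Fragments were resolved by capillary electrophoresis; gain or loss was fitted against DMSO.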

[9] = ATG_MRE_CIS: Attagene CIS-FACTORIAL HepG2 Assay for human Metal Responsive Element (MRE) (AID 2282954); conditions: HepG2 MRE cis-reporter transcription, Attagene multiplex; actives raise or lower the signal
In short: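 RT-PCR/capillary electrophoresis readout of reporter mRNA, 24 h post-dosing, in HepG2 cells transfected with multiplexed cis-regulated reporter constructs. Gain or loss of signal fitted bidirectionally against DMSO baseline.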

[10] = target: Paired box protein Pax-6 (Homo sapiens) (UniProt P26367); assay: ATG_Pax6_CIS: Attagene CIS-FACTORIAL HepG2 Assay for human Paired Box 6 (PAX6) (AID 2282956); conditions: HepG2 CIS-FACTORIAL PAX6 reporter transcription, RNA readout; actives raise or lower the signal
In short: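 DMSO-referenced bidirectional fits of reporter mRNA fluorescence; HepG2 with transient cis-promoter MRTUs, 24 h post-dose, RT-PCR plus capillary electrophoresis detection.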

[11] = ATG_PXRE_CIS: Attagene CIS-FACTORIAL HepG2 Assay for human Pregnane X Receptor Element (PXRE) (AID 2282957); conditions: HepG2 Attagene CIS-FACTORIAL PXRE reporter, mRNA; actives raise or lower the signal
In short: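 Fluorescent capillary electrophoresis of amplified reporter cDNA gave the signal, collected 24 h after dosing HepG2 cells that held transfected cis-element reporter constructs.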

[12] = ATG_PPRE_CIS: Attagene CIS-FACTORIAL HepG2 Assay for human Peroxisome Proliferator-activated Response Element (PPRE) (AID 2282958); conditions: HepG2 PPRE cis-element reporter, Attagene transcription factor profiling; actives raise or lower the signal
In short: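 HepG2, transient MRTU transfection (cis promoter elements, endogenous TFs). 24 h dosing. RNA → oligo(dT) RT → PCR → 6-FAM primer extension → HpaI digest → CE. Bidirectional fit vs DMSO.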

[13] = ATG_RORE_CIS: Attagene CIS-FACTORIAL HepG2 Assay for human RAR-related Orphan Receptor Element (RORE) (AID 2282959); conditions: HepG2 Attagene cis-factorial RORE reporter, mRNA; actives raise or lower the signal
In short: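 Transient MRTU transfection of human HepG2 liver cells (FuGene 6); 24 h compound exposure; TriZol RNA, oligo(dT) RT, PCR, FAM labeling, HpaI cut, CE fragment analysis. DMSO = negative control/baseline.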

[14] = ATG_Sox_CIS: Attagene CIS-FACTORIAL HepG2 Assay for human SRY-box transcription factor (SOX) (AID 2282960); conditions: HepG2 Attagene cis-factorial SOX reporter, mRNA; actives raise or lower the signal
In short: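 Endogenous factor activity in human liver HepG2 cells carrying transfected cis-regulated reporter units. RNA taken 24 h post-dose, reverse-transcribed, PCR-amplified and sized by capillary electrophoresis. Gain or loss of signal fitted relative to DMSO.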

[15] = target: Transcription factor Sp1 (Homo sapiens) (UniProt P08047); assay: ATG_Sp1_CIS: Attagene CIS-FACTORIAL HepG2 Assay for human Specificity Protein 1 (Sp1) (AID 2282961); conditions: HepG2 Sp1 cis-reporter transcription, actives raise or lower the signal
In short: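 Transient MRTU-transfected HepG2, 24 h compound exposure. Total RNA → oligo(dT) RT → PCR of reporter → 6-FAM primer extension → HpaI digest → CE. Endpoint fitted both directions vs DMSO.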

[16] = ATG_SREBP_CIS: Attagene CIS-FACTORIAL HepG2 Assay for human Sterol Regulatory Element Binding (SREBP) (AID 2282962); conditions: HepG2 Attagene cis-factorial SREBP reporter, mRNA; actives raise or lower the signal
In short: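 In this cis-format assay, HepG2 liver cells express reporters controlled by promoter elements responsive to native transcription factors. Exposure lasts 24 h; reporter mRNA fluorescence from capillary electrophoresis gives the signal, fitted bidirectionally against DMSO.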

[17] = target: Signal transducer and activator of transcription 3 (Homo sapiens) (UniProt P40763); assay: ATG_STAT3_CIS: Attagene CIS-FACTORIAL HepG2 Assay for human Signal Transducer and Activator of Transcription 3 (STAT3) (AID 2282963); conditions: HepG2, Attagene cis-factorial STAT3 reporter transcription; actives raise or lower the signal
In short: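 Readout: fluorescent reporter mRNA fragments resolved by capillary electrophoresis. Setup: HepG2 transfected with MRTUs reporting endogenous transcription-factor activity, dosed 24 h. Gain or loss of signal fitted bidirectionally against DMSO control.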

[18] = ATG_TA_CIS: Attagene CIS-FACTORIAL HepG2 Assay for human TA Basal Promoter (AID 2282964); conditions: HepG2 Attagene CIS-factorial TA basal promoter reporter; actives raise or lower the signal
In short: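 Steps: transfect HepG2 with MRTUs; dose 24 h; isolate RNA, DNase-treat, reverse-transcribe; PCR and FAM-label reporter cDNA; digest with HpaI 2h at 37 C; run capillary electrophoresis. Activity fitted both directions against DMSO.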

[19] = ATG_PBREM_CIS: Attagene CIS-FACTORIAL HepG2 Assay for human Phenobarbital-responsive Enhancer Module (PBREM) (AID 2282955); conditions: HepG2 PBREM cis-reporter, Attagene multiplexed transcription; actives raise or lower the signal
In short: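 Endogenous transcription factors in human liver HepG2 cells drive a PBREM cis-element reporter, whose transcript level after 24 h treatment is quantified by RT-PCR with capillary electrophoresis; activity fitted in both directions against DMSO.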

Measured: AC50

Heat shock factor protein 1 (Homo sapiens), sequence (Q00613 whole entry, looked up, the tested form may be a part): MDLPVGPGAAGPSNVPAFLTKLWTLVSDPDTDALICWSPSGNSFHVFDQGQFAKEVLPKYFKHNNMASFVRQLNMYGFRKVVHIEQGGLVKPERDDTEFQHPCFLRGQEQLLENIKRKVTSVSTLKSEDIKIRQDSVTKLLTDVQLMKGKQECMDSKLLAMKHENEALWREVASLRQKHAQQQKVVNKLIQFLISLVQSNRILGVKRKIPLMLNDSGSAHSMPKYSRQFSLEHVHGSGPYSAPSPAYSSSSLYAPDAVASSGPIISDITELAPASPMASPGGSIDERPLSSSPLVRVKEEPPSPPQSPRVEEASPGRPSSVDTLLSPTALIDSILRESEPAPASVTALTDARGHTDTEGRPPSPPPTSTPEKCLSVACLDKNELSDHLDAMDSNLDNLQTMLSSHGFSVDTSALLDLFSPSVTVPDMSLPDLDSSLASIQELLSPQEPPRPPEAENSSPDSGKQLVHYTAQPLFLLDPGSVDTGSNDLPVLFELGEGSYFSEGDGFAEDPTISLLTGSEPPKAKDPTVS
Hypoxia-inducible factor 1-alpha (Homo sapiens), sequence (Q16665 whole entry, looked up, the tested form may be a part): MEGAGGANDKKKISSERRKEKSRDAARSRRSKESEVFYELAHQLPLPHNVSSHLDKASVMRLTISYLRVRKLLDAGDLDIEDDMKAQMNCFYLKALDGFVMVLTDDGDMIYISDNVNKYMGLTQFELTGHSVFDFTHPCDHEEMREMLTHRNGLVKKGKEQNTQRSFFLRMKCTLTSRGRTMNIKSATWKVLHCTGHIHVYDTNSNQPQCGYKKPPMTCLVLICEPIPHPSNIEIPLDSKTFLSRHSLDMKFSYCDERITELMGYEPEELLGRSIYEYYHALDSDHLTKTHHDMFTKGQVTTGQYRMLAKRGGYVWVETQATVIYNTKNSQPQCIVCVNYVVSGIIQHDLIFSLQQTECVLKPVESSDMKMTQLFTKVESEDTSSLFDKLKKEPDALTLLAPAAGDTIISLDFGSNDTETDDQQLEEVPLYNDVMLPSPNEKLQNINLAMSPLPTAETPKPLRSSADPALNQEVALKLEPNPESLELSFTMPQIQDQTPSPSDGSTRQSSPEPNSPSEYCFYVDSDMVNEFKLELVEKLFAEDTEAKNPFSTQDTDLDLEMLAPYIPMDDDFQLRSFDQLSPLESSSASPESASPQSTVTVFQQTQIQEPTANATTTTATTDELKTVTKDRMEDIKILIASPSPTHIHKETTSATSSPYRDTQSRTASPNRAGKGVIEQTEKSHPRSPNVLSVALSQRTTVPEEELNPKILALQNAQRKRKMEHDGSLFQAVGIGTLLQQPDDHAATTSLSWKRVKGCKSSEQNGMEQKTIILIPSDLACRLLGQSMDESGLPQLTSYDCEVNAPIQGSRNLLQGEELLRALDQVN
Signal transducer and activator of transcription 3 (Homo sapiens), sequence (P40763 whole entry, looked up, the tested form may be a part): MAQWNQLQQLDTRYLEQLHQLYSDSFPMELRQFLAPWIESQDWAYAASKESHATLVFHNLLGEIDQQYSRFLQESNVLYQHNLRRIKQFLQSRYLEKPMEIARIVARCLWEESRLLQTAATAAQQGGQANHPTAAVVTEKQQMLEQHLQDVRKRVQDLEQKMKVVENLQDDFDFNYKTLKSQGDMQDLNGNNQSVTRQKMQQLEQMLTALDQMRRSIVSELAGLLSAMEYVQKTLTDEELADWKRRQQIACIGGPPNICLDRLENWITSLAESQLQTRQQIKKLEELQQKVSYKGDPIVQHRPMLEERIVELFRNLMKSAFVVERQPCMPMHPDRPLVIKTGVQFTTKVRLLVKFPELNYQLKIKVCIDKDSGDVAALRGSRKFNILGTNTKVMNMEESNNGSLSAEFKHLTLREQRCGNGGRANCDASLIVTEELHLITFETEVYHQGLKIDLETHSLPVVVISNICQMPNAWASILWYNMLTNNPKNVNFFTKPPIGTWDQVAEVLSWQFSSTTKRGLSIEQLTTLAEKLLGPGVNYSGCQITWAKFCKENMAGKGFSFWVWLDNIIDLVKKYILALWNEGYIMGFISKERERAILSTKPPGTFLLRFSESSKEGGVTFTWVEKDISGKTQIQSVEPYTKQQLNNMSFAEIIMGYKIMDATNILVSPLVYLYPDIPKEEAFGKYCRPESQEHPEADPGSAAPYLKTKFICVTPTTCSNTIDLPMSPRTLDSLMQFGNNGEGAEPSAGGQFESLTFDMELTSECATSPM
Paired box protein Pax-6 (Homo sapiens), sequence (P26367 whole entry, looked up): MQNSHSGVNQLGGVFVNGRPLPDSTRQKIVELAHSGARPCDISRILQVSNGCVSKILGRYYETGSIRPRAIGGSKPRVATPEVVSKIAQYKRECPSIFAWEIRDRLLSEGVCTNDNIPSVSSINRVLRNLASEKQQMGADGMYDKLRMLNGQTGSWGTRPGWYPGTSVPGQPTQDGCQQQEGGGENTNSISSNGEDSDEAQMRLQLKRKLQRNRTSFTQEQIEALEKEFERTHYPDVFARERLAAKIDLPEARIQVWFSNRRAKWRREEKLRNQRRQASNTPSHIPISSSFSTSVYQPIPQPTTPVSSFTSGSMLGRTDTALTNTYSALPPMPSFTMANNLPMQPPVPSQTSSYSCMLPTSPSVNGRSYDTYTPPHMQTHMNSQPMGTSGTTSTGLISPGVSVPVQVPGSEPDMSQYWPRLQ
Hepatocyte nuclear factor 6 (Homo sapiens), sequence (Q9UBC0 whole entry, looked up): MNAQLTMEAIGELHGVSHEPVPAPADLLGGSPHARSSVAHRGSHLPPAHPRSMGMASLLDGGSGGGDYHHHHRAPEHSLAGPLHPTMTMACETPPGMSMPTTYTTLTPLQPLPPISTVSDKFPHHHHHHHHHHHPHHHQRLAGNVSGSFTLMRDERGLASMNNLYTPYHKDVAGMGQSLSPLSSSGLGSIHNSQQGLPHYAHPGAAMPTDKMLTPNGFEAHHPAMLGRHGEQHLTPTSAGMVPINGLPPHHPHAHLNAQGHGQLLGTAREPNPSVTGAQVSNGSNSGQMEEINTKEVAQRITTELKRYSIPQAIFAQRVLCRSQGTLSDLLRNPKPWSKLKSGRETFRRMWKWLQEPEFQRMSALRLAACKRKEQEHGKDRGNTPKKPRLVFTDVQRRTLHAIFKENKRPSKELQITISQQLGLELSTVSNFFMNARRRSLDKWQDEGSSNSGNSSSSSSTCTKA
Transcription factor Sp1 (Homo sapiens), sequence (P08047 whole entry, looked up): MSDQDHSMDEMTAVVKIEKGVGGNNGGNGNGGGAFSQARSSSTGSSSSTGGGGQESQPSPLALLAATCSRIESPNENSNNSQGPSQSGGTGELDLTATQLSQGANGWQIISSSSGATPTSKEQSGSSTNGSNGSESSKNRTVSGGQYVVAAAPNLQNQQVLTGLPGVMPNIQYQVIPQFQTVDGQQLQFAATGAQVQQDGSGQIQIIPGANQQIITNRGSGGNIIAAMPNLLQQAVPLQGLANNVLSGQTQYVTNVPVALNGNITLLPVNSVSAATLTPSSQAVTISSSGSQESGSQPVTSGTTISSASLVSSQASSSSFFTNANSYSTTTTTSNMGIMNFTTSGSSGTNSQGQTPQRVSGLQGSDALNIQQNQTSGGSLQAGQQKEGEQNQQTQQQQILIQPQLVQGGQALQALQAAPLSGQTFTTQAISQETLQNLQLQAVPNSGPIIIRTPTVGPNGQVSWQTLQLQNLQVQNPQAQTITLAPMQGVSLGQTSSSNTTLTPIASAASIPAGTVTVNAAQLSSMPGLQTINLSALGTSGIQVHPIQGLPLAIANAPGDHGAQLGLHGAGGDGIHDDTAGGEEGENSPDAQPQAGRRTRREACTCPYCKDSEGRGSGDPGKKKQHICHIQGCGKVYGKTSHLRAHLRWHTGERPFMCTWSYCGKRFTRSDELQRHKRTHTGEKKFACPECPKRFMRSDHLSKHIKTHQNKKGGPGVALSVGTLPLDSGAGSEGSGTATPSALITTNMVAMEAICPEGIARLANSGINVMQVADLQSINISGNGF

CCCCOC(=O)C(C)OC(=O)CCC (stereo not drawn)
not listed: [19]
inactive: all other assays above

CCCC1CCC(=O)CC1
active: [11] 27.6 µM
not listed: [12] | [13]
inactive: all other assays above

C1CCCNCC1
active: [11] 27.3 µM
not listed: [12] | [16] | [17]
inactive: all other assays above

CC(=O)CCc1ccc(O)cc1
not listed: [19]
inactive: all other assays above

S=c1[nH][nH]c(=S)s1
not listed: [12] | [17]
inactive: all other assays above

CCCCC/C=C\C=C\C(=O)OCC
inactive: [2] | [4] | [5] | [7] | [13] | [16] | [17] | [18]
active: [1] 64 µM | [3] 56.3 µM | [6] 78.5 µM | [8] 46.7 µM | [9] 55.1 µM | [10] 62.9 µM | [11] 1.51 µM | [12] 4.97 µM | [14] 28.4 µM | [15] 28.7 µM

C=C(C)C(=O)OCCC(C)OC(=O)C(=C)C (stereo not drawn)
active: [11] 56.2 µM
not listed: [12] | [13]
inactive: all other assays above

CC1(C)CC(=O)CC(C)(C)N1
active: [11] 36.2 µM
not listed: [12] | [19]
inactive: all other assays above

From PubChem BioAssay (EPA / NIEHS)
